Measured values published in PubChem BioAssay AID1159580 (chemical genetic matrix, 2015).
Screen size: about 5,500 compounds; about 2,000 (36%) were called active. Inconclusive results (about 18%) are left out. Rule as the data show it: active = normalized growth mostly below about 0.91 (no sharp cut-off); inconclusive = no clear call, values can overlap the other calls; inactive = mostly above about 0.92. The list shows a part of the results.

Experiment: chemical genetic growth profiling, strain panel (AID 1159580);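 also: tested at 20 µM; growth read once vehicle control cultures reached saturation at 30 °C; 1 = growth at the plate median or of vehicle wells; lower values mean less growth of the strain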
Details: S. cerevisiae deletion strains, growth OD

Measured: normalized growth

CN(C)[C@@H]1C(=O)C(C(=O)NCN2CCCC2)=C(O)[C@@]2(O)C(=O)C3=C(O)c4c(O)cccc4[C@@](C)(O)[C@H]3C[C@@H]12
active: locus YEL003W, strain gim4, active compounds read low 0.732 | locus YLR221C, strain rsa3, active compounds read low 0.907 | locus YLR357W, strain rsc2, active compounds read low 0.787 | locus YMR058W, strain fet3, active compounds read low 0.879 | locus YNL248C, strain rpa49, active compounds read low 0.796 | locus YOR001W, strain rrp6, active compounds read low 0.89 | locus YOR106W, strain vam3, active compounds read low 0.849
inactive: locus YAL021C, strain ccr4, active compounds read low 0.935 | locus YAL026C, strain drs2, active compounds read low 0.976 | locus YAL030W, strain snc1, active compounds read low 0.994 | locus YBL061C, strain skt5, active compounds read low 0.999 | locus YBR009C, strain hhf1, active compounds read low 0.965 | locus YBR023C, strain chs3, active compounds read low 0.992 | locus YBR171W, strain sec66, active compounds read low 1.02 | locus YBR231C, strain swc5, active compounds read low 0.974 | locus YBR279W, strain paf1, active compounds read low 1 | locus YCL011C, strain gbp2, active compounds read low 0.94 | locus YCL016C, strain dcc1, active compounds read low 0.997 | locus YCL061C, strain MRC1, active compounds read low 0.997 | locus YCL069W, strain vba3, active compounds read low 1.02 | locus YCR088W, strain abp1, active compounds read low 1.01 | locus YDL005C, strain med2, active compounds read low 1.04 | locus YDL040C, strain nat1, active compounds read low 1.02 | locus YDR001C, strain nth1, active compounds read low 1.01 | locus YDR069C, strain doa4, active compounds read low 0.942 | locus YDR137W, strain rgp1, active compounds read low 0.922 | locus YDR159W, strain sac3, active compounds read low 1.04 | locus YDR195W, strain ref2 1.11 | locus YDR297W, strain sur2, active compounds read low 0.985 | locus YDR334W, strain swr1, active compounds read low 0.994 | locus YDR335W, strain msn5, active compounds read low 1 | locus YDR392W, strain spt3, active compounds read low 0.908 | locus YEL037C, strain rad23, active compounds read low 1 | locus YEL061C, strain CIN8 (second series), active compounds read low 1.01 | locus YER015W, strain faa2, active compounds read low 0.99 | locus YER016W, strain bim1, active compounds read low 1.02 | locus YER111C, strain swi4, active compounds read low 1.01 | locus YER155C, strain BEM2 (second series), active compounds read low 0.926 | locus YFR010W, strain ubp6, active compounds read low 0.985 | locus YGL167C, strain pmr1, active compounds read low 1 | locus YGL173C, strain kem1, active compounds read low 1.01 | locus YGL227W, strain vid30, active compounds read low 1.03 | locus YGL240W, strain doc1, active compounds read low 0.987 | locus YGL253W, strain hxk2, active compounds read low 1.01 | locus YHR013C, strain ard1, active compounds read low 1 | locus YHR027C, strain rpn1, active compounds read low 0.995 | locus YHR030C, strain SLT2, active compounds read low 1.03 | locus YHR079C, strain IRE1, active compounds read low 1.01 | locus YHR142W, strain chs7, active compounds read low 1 | locus YJL092W, strain hpr5, active compounds read low 1.01 | locus YJL095W, strain BCK1 (second series), active compounds read low 0.994 | locus YJL095W, strain BCK1, active compounds read low 0.992 | locus YJL115W, strain asf1, active compounds read low 1.01 | locus YJL129C, strain trk1, active compounds read low 1.03 | locus YJL154C, strain vps35, active compounds read low 1.02 | locus YJL164C, strain tpk1, active compounds read low 0.937 | locus YJL166W, strain qcr8, active compounds read low 0.944 | locus YJL187C, strain SWE1, active compounds read low 0.994 | locus YJR066W, strain TOR1, active compounds read low 0.965 | locus YKL160W, strain elf1, active compounds read low 1 | locus YKR026C, strain gcn3, active compounds read low 1 | locus YKR091W, strain srl3, active compounds read low 1.02 | locus YLL001W, strain dnm1, active compounds read low 1.02 | locus YLL026W, active compounds read low 1 | locus YLL041C, strain sdh2, active compounds read low 1.01 | locus YLR027C, strain aat2, active compounds read low 0.984 | locus YLR113W, strain HOG1, active compounds read low 0.959 | locus YLR258W, strain gsy2, active compounds read low 0.967 | locus YLR262C, strain YPT6 (second series), active compounds read low 0.945 | locus YLR320W, strain mms22, active compounds read low 0.97 | locus YLR342W, strain FKS1, active compounds read low 1 | locus YLR370C, strain arc18, active compounds read low 1 | locus YLR384C, strain iki3, active compounds read low 1.01 | locus YML120C, strain ndi1, active compounds read low 0.936 | locus YMR125W, strain sto1, active compounds read low 1.03 | locus YMR129W, active compounds read low 1.01 | locus YMR205C, strain PFK2, active compounds read low 1.01 | locus YMR231W, strain pep5, active compounds read low 1.01 | locus YNL071W, strain lat1, active compounds read low 0.942 | locus YNL183C, strain NPR1, active compounds read low 0.946 | locus YNL209W, strain ssb2, active compounds read low 0.993 | locus YNL322C, strain KRE1 (second series), active compounds read low 1 | locus YNR049C, strain mso1, active compounds read low 1.01 | locus YOR070C, strain gyp1, active compounds read low 1 | locus YOR080W, strain dia2, active compounds read low 1.01 | locus YOR083W, strain WHI5, active compounds read low 0.978 | locus YOR231W, strain MKK1, active compounds read low 1.03 | locus YOR265W, strain rbl2, active compounds read low 1 | locus YOR270C, strain vph1, active compounds read low 0.977 | locus YOR290C, strain snf2, active compounds read low 0.991 | locus YPL051W, strain arl3, active compounds read low 0.949 | locus YPL078C, strain atp4, active compounds read low 1 | locus YPL106C, strain sse1, active compounds read low 0.95 | locus YPL240C, strain hsp82, active compounds read low 1.02 | locus YPL256C, strain CLN2, active compounds read low 1.01
